# Data as given in the supplement of paper PMC9177965.
# Where “and” joins values, the source holds several entries; their conditions need not be identical. Equal values may be shown once.
# Experiments:
# [1] = system: HT29 RNF43 G659fs (RNF43 659mut, CRISPR-edited); test: cell viability activity relative to DMSO (negative = inhibition); higher = more viable cells (less growth inhibition); conditions: 5 µM; 96 h
# Method: (§1)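 Broad Repurposing Library primary screen at a single dose of 5 uM. HT29 sg-Ctrl and HT29 RNF43 G659fs CRISPR-edited isogenic cells were seeded at 2500 cells/well in 384-well plates in duplicate and treated for 96 h. Viability was read by CellTiter-Glo and reported as % activity relative to DMSO, with MG132 as the positive control (negative = growth inhibition).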
# [2] = system: HT29 sg-Ctrl (RNF43 wildtype); test: as above; conditions: 5 µM; 96 h
# Method: as §1
compound,measurement,setting,value
Cc1cc(Nc2ccc(NC(=O)c3ccc(Nc4ccnc5ccccc45)cc3)cc2)nc(N)n1,cell viability activity,[1],-91%
same,cell viability activity,[2],-93.7%
COc1ccc(-c2ccc3c(N4CCOC[C@@H]4C)nc(N4CCOC[C@@H]4C)nc3n2)cc1CO,cell viability activity,[1],-71.9%
same,cell viability activity,[2],-55.9%
Cc1cc(Nc2nc(N[C@@H](C)c3ncc(F)cn3)ncc2Cl)[nH]n1,cell viability activity,[1],-32.8%
same,cell viability activity,[2],-31.6%
Cc1c(C2CCN(CCc3ccccc3)CC2)noc1-c1ccc(Cl)cc1,cell viability activity,[1],-38%
same,cell viability activity,[2],-39.7%
Cc1csc(-c2nnc(Nc3ccc(Oc4ncccc4-c4ccnc(N)n4)cc3)c3ccccc23)c1,cell viability activity,[1],-28.2%
same,cell viability activity,[2],-46.6%
COc1cc(/C=C/c2ccc(OC)cc2OC)cc(OC)c1,cell viability activity,[2],-75.7%
C/C(=C\c1csc(C)n1)[C@@H]1C[C@@H]2O[C@]2(C)CCC[C@H](C)[C@H](O)[C@@H](C)C(=O)C(C)(C)[C@@H](O)CC(=O)N1,cell viability activity,[1],-42.8%
same,cell viability activity,[2],-38.1%
Cc1cc(Nc2nc(N[C@@H](C)c3ccc(F)cc3)c(C#N)cc2F)n[nH]1,cell viability activity,[1],-66.7%
same,cell viability activity,[2],-56.7%
CCN(CC)CCOCCOC(=O)C(CC)(CC)c1ccccc1,cell viability activity,[1],-31%
same,cell viability activity,[2],-61.1%
Cc1cnc(Nc2ccc(F)cc2Cl)nc1-c1c[nH]c(C(=O)N[C@H](CO)c2cccc(Cl)c2)c1,cell viability activity,[1],-73.7%
same,cell viability activity,[2],-76%
O=c1[nH]c(=O)n([C@H]2C[C@H](O)[C@@H](CO)O2)cc1F,cell viability activity,[1],-58.1% and -58.2%
same,cell viability activity,[2],-54.2% and -63.2%
COC(=O)C[C@](O)(CCCC(C)(C)O)C(=O)O[C@@H]1C(OC)=C[C@]23CCCN2CCc2cc4c(cc2[C@H]13)OCO4,cell viability activity,[2],-86.7%
CC(=O)N(O)CCCCCNC(=O)CCC(=O)N(O)CCCCCNC(=O)CCC(=O)N(O)CCCCCN,cell viability activity,[1],-56.3%
same,cell viability activity,[2],-45%
COc1cc(/C=C/C(=O)CC(=O)/C=C/c2ccc(O)c(OC)c2)ccc1O,cell viability activity,[1],-87.7%
same,cell viability activity,[2],-84.2%
Nc1nccc2c1ncn2C1C=C(CO)C(O)C1O (configuration not stated),cell viability activity,[1],-38.4%
same,cell viability activity,[2],-46.7%
C#CCC(Cc1cnc2nc(N)nc(N)c2n1)c1ccc(C(=O)N[C@@H](CCC(=O)O)C(=O)O)cc1 (some centres not stated),cell viability activity,[1],-68.9%
same,cell viability activity,[2],-61.7%
C=CCc1cccc(/C=N/NC(=O)CN2CCN(Cc3ccccc3)CC2)c1O,cell viability activity,[2],-42.7%
O=C(NC1CCNCC1)c1n[nH]cc1NC(=O)c1c(Cl)cccc1Cl,cell viability activity,[1],-82.8%
same,cell viability activity,[2],-83.8%
CC(NCCC(c1ccccc1)c1ccccc1)c1ccccc1 (configuration not stated),cell viability activity,[1],-64.5%
same,cell viability activity,[2],-69.7%
Cn1nccc1Nc1nccc(-c2ccn([C@H](CO)c3ccc(Cl)c(F)c3)c(=O)c2)n1,cell viability activity,[1],-54.6%
same,cell viability activity,[2],-52.1%
NC(=NC1C2CC3CC(C2)CC1C3)Nc1ccc(I)cc1 (configuration not stated),cell viability activity,[1],-49.5%
same,cell viability activity,[2],-69.8%
C[C@H](Nc1cc(-c2cnn(C)c2)cc(Nc2cnccn2)n1)c1ccc(F)cc1,cell viability activity,[1],-46.9%
same,cell viability activity,[2],-43%
CN1CCC(NC(=O)c2cc(-c3c(O)cc(O)cc3Oc3ccc([N+](=O)[O-])cc3)on2)CC1,cell viability activity,[1],-26.7%
same,cell viability activity,[2],-21.1%
CC(C)(C)c1ccc(C(=O)CCCN2CCC(OC(c3ccccc3)c3ccccc3)CC2)cc1,cell viability activity,[2],-92.1%
CN1CCN(S(=O)(=O)c2ccc(-c3cnc(N)c(C(=O)Nc4cccnc4)n3)cc2)CC1,cell viability activity,[2],-40.9%
COC(=O)Nc1nc2cc(C(=O)c3ccc(F)cc3)ccc2[nH]1,cell viability activity,[2],-51.2%
Fc1cc(-c2cccc3ncc(-c4cnn(C5CCNCC5)c4)nc23)cc(F)c1CN1CCOCC1,cell viability activity,[2],-92.4%
OCCN1CCN(CCCN2c3ccccc3Sc3ccc(Cl)cc32)CC1,cell viability activity,[2],-90.5%
C1CCC(C(CC2CCCCN2)C2CCCCC2)CC1 (configuration not stated),cell viability activity,[2],-89%
CC(C)(C)c1[nH]cnc1/C=c1\[nH]c(=O)/c(=C/c2ccccc2)[nH]c1=O,cell viability activity,[2],-54%
COc1cc(N2CCC(N)CC2)ccc1Nc1ncc(Cl)c(-c2c[nH]c3ccccc23)n1,cell viability activity,[2],-95.7%
CC[C@@]1(O)C(=O)OCc2c1cc1n(c2=O)Cc2c-1nc1cc(F)c(C)c3c1c2[C@@H](N)CC3,cell viability activity,[2],-90.4%
CC1(C)CC(=O)c2c(C(F)(F)F)nn(-c3ccc(C(N)=O)c(N[C@H]4CC[C@H](OC(=O)CN)CC4)c3)c2C1,cell viability activity,[2],-84.8% and -87.4% and -83.8%
COC(=O)Nc1nc2ccc(SC(C)C)cc2[nH]1,cell viability activity,[2],-5.83%
C=C[C@@](C)(/C=C/c1ccc(O)cc1)CCC=C(C)C,cell viability activity,[2],-49.8%
CN1CCN(Cc2ccc(Nc3ncc(Cl)c(Nc4ccccc4S(=O)(=O)N(C)C)n3)cc2)CC1,cell viability activity,[2],-96.1%
Nc1nc2[nH]cnc2c(=S)[nH]1,cell viability activity,[2],-73.9%
O=C(NNc1nc2cc(F)ccc2n2cccc12)c1cnccn1,cell viability activity,[2],-88.3%
CC(C)C[C@@H](C=O)NC(=O)[C@H](CC(C)C)NC(=O)[C@H](CC(C)C)NC(=O)OCc1ccccc1,cell viability activity,[2],-96.2%
O=C1NCCN1CCN1CCC(c2cn(-c3ccc(F)cc3)c3ccc(Cl)cc23)CC1,cell viability activity,[2],-83.7%
CCOc1cc2ncc(C#N)c(Nc3ccc(OCc4cccc(F)c4)c(Cl)c3)c2cc1NC(=O)/C=C/CN(C)C,cell viability activity,[2],-28.1%
Cn1c(=O)c(F)c(Nc2ccc(I)cc2F)c2c(=O)n(C[C@@H](O)CO)cnc21,cell viability activity,[2],-90.5%
CN1CC[C@H](c2c(O)cc(O)c3c(=O)cc(-c4ccccc4Cl)oc23)[C@H](O)C1,cell viability activity,[2],-87.7%
COc1c(C)c2c(c(O)c1C/C=C(\C)CCC(=O)O)C(=O)OC2,cell viability activity,[2],-27.7%
CC(CN1c2ccccc2Sc2ccccc21)N(C)C (configuration not stated),cell viability activity,[2],-3.76%
CCNC(=O)Nc1ccc(-c2nc3c(c(N4CCOC[C@@H]4C)n2)CCN(C2COC2)C3)cc1,cell viability activity,[2],-22%
CC(=O)c1c(C)c2cnc(Nc3ccc(N4CCNCC4)cn3)nc2n(C2CCCC2)c1=O,cell viability activity,[2],-48.4%
